How the values were obtained:
Assay in all cases: DAPPL (digital affinity profiling via proximity ligation, sequencing); 10 mM Tris-HCl pH 7.5, 50 mM NaCl, 1 mM DTT, 4% glycerol, room temperature, 30 min; GST-TFs on glutathione beads, 16-mer random dsDNA library, 0.1% formaldehyde crosslink after washing; high values mean tight binding
Settings in all cases: protein: recombinant; tags: N-terminal GST; dsDNA, one strand shown
ELK1 = biological target: T1, ELK1 (Homo sapiens, UniProt P19419 1-428)
T1 sequence: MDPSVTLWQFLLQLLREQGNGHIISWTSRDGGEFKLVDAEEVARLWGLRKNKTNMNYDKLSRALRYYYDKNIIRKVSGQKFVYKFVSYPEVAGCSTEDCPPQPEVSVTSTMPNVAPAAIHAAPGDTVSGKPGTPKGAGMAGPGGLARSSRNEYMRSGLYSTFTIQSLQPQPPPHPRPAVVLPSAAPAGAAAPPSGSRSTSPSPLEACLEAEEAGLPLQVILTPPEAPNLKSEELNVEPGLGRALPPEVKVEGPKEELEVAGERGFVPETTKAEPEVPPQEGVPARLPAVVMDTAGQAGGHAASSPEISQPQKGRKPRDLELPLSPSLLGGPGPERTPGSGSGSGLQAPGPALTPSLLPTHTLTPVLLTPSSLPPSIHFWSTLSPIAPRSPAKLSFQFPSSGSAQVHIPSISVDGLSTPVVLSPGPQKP
How it was run: (§1)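 A tag-only sample was pooled with DNA-barcoded human transcription factors that had been expressed in yeast as GST fusions and captured on glutathione beads. The pools were incubated for 30 min at room temperature with 200 nmole of a random double-stranded 16-mer DNA library in Tris/NaCl/DTT/glycerol buffer, then washed, crosslinked with 0.1% formaldehyde, proximity-ligated (BsaI/T4 ligase, 1 h, 37 °C), PCR-amplified and sequenced on an Illumina NextSeq500. Binding signal is each hexamer's read frequency for a factor divided by its frequency for the tag-only sample.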

GABPA = biological target: T2, GABPA (Homo sapiens, UniProt Q06546 1-454)
T2 sequence: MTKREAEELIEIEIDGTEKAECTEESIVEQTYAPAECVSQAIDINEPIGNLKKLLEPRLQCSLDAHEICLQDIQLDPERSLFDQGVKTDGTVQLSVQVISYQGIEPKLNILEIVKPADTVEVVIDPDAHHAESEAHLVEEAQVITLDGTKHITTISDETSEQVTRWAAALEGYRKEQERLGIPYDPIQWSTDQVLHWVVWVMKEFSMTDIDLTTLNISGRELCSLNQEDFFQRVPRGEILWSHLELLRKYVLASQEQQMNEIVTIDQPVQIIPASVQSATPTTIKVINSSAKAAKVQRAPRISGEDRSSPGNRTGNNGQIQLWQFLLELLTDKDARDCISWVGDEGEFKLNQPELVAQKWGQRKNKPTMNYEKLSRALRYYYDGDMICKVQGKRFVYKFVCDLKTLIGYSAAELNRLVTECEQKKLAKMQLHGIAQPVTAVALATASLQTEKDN
How it was run: as §1

ERG = biological target: T3, ERG (Homo sapiens, UniProt P11308 1-479)
T3 sequence: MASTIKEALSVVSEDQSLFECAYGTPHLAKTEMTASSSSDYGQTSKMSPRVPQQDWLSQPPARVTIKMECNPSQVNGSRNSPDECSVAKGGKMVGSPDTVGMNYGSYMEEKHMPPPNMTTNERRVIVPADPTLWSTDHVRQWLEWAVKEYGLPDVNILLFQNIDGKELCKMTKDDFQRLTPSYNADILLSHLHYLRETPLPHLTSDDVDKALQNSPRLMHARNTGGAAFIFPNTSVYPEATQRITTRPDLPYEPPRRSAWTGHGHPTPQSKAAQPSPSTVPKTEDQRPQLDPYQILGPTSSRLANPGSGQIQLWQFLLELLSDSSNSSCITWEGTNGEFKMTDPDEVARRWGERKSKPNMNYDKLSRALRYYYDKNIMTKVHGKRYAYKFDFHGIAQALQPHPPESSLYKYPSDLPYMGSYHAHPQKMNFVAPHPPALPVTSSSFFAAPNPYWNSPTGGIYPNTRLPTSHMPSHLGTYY
How it was run: as §1

ELF1 = ELF1 (Homo sapiens, UniProt P32519 1-619)
Sequence of ELF1 (P32519 whole entry): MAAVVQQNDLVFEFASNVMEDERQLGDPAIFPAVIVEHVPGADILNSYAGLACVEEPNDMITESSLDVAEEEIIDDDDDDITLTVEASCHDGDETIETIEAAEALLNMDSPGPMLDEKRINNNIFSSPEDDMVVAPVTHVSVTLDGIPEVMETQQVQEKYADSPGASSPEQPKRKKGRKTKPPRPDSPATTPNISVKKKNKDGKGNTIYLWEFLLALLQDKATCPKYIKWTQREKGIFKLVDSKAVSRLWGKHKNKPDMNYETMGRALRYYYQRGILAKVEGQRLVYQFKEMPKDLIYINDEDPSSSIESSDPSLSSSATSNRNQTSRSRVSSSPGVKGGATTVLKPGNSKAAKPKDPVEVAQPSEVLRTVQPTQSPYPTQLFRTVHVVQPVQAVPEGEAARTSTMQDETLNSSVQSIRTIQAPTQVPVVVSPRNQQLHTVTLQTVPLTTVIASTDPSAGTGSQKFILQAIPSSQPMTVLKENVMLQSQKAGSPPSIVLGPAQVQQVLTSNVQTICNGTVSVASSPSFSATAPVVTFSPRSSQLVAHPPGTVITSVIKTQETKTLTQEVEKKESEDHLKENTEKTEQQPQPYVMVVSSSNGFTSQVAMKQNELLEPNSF
How it was run: as §1

EHF = biological target: T4, EHF (Homo sapiens, UniProt Q9NZC4 1-300)
T4 sequence: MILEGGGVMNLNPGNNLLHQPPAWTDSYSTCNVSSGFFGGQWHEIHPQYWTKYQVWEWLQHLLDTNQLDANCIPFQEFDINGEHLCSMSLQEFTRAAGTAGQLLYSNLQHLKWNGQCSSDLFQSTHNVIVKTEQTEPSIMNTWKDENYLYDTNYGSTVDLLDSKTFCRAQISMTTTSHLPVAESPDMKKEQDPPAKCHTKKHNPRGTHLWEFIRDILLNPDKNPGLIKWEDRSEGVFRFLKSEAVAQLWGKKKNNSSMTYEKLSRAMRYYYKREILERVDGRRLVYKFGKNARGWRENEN
How it was run: as §1

SPIB = SPIB (Homo sapiens, UniProt Q01892 1-262)
Sequence of SPIB (Q01892 whole entry): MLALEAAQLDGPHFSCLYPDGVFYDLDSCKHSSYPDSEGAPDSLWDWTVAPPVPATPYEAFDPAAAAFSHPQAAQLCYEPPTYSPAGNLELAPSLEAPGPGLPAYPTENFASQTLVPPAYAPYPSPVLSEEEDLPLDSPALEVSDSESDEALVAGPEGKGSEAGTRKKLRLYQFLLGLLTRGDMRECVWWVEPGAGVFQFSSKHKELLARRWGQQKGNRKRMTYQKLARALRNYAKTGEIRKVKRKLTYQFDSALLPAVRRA
How it was run: as §1

FEV = biological target: T5, FEV (Homo sapiens, UniProt Q99581 1-238)
T5 sequence: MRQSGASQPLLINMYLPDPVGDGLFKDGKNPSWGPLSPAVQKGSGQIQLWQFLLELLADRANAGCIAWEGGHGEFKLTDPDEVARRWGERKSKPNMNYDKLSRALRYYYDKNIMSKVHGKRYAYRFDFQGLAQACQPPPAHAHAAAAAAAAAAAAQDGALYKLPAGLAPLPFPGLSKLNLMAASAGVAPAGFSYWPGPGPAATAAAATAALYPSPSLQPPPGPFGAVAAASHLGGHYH
How it was run: as §1

ETV5 = ETV5 (Homo sapiens, UniProt P41161 1-510)
Sequence of ETV5 (P41161 whole entry): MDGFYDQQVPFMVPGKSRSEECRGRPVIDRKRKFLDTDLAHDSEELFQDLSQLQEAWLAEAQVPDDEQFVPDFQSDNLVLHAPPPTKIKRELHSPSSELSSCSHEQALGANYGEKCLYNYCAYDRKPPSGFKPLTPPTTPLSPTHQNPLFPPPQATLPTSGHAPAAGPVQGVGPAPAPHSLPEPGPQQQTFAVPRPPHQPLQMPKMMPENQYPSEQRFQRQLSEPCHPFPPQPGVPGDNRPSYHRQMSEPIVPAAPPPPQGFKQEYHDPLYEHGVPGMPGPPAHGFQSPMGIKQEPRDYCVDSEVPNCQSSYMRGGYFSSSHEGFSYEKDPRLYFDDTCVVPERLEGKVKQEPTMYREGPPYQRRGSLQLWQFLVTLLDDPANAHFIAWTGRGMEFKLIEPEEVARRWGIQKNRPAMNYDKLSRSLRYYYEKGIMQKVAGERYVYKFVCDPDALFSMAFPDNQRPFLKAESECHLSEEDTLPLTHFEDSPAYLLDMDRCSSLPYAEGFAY
How it was run: as §1

ELF4 = ELF4 (Homo sapiens, UniProt Q99607 1-663)
Sequence of ELF4 (Q99607 whole entry): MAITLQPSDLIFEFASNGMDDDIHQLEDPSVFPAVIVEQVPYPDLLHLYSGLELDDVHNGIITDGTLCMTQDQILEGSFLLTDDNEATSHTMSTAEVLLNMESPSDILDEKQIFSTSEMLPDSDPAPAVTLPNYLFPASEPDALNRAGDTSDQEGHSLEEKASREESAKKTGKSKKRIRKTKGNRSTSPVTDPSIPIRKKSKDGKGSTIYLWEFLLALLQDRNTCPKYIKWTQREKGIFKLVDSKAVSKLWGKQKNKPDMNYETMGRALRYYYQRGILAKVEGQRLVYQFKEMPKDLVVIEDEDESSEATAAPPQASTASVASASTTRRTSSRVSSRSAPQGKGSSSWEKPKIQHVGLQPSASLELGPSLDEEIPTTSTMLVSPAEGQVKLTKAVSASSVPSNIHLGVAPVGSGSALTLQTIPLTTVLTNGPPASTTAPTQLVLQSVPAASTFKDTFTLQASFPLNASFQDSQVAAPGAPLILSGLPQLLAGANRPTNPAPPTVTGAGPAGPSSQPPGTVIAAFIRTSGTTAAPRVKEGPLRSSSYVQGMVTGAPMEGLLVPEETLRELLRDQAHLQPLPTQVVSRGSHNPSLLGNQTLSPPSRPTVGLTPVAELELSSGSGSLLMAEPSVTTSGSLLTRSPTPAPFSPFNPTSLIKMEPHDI
How it was run: as §1

ELK4 = biological target: T6, ELK4 (Homo sapiens, UniProt P28324-2 1-405)
T6 sequence: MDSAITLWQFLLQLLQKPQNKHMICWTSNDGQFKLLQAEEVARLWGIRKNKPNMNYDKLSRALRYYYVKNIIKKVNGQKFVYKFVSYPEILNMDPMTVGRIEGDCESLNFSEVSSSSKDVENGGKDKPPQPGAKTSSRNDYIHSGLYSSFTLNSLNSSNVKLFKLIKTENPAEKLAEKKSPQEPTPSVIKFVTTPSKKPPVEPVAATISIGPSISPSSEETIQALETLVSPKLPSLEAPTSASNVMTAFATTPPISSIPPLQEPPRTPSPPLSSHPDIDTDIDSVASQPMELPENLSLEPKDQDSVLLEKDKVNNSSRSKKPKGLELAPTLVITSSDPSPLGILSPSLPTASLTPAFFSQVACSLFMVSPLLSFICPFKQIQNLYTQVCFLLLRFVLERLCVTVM
How it was run: as §1

ETV2 = biological target: T7, ETV2 (Homo sapiens, UniProt O00321 1-342)
T7 sequence: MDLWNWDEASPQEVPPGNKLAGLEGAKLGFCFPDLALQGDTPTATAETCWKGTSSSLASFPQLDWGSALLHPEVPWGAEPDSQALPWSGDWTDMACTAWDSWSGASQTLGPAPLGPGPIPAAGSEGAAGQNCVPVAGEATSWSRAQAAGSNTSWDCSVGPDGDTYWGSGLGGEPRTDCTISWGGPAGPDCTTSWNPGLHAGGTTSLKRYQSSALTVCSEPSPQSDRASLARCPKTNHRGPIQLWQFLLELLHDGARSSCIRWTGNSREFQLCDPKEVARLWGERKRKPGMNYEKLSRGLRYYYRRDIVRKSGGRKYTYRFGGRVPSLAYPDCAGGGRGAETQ
How it was run: as §1

ELF3 = biological target: T8, ELF3 (Homo sapiens, UniProt P78545 1-371)
T8 sequence: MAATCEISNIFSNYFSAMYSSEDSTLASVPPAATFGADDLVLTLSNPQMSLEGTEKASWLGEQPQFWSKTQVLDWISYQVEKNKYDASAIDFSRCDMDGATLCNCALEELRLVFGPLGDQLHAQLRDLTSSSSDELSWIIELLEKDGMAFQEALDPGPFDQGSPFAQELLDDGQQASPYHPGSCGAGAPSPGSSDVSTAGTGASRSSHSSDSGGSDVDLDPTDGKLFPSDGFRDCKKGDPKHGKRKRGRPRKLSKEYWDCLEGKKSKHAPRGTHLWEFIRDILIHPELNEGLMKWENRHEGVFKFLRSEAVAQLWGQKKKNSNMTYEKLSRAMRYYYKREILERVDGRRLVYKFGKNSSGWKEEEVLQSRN
How it was run: as §1

ERF = biological target: T9, ERF (Homo sapiens, UniProt P50548 1-548)
T9 sequence: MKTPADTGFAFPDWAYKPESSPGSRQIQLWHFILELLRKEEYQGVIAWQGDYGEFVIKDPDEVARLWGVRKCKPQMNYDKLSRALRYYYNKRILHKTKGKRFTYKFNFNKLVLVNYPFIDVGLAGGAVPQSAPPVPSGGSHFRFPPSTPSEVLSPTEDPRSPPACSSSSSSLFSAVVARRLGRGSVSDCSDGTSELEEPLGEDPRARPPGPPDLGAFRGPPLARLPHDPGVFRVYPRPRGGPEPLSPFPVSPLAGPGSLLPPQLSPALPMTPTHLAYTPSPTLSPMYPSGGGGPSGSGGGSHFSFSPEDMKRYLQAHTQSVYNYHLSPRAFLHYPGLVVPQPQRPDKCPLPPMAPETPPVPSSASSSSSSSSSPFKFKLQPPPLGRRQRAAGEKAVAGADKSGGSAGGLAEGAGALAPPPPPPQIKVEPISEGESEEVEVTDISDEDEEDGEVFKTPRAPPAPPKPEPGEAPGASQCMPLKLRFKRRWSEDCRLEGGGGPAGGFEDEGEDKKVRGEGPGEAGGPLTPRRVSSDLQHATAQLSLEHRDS
How it was run: as §1

ETV3L = biological target: T10, ETV3L (Homo sapiens, UniProt Q6ZN32 1-361)
T10 sequence: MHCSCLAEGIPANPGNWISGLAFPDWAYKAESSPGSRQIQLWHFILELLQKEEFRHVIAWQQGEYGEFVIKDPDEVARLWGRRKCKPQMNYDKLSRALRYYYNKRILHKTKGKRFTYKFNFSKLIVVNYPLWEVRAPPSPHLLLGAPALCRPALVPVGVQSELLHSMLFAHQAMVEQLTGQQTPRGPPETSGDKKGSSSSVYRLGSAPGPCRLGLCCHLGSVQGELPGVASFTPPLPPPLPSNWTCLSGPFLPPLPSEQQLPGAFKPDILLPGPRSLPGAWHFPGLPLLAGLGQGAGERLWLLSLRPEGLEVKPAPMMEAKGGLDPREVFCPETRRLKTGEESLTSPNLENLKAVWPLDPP
How it was run: as §1

ETS2 = biological target: T11, ETS2 (Homo sapiens, UniProt P15036 1-469)
T11 sequence: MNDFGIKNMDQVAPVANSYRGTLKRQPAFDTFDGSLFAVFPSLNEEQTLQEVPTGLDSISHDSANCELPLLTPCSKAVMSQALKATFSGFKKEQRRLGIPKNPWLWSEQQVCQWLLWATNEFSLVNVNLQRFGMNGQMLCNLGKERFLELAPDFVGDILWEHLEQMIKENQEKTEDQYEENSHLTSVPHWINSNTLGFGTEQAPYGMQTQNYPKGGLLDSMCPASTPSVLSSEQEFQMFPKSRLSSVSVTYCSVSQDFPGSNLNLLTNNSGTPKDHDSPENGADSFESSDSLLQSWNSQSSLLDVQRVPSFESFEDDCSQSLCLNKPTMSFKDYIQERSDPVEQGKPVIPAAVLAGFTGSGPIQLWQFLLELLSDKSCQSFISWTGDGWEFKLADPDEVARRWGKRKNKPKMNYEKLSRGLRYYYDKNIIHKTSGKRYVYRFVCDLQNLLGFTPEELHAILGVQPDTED
How it was run: as §1

SPDEF = biological target: T12, SPDEF (Homo sapiens, UniProt O95238 1-335)
T12 sequence: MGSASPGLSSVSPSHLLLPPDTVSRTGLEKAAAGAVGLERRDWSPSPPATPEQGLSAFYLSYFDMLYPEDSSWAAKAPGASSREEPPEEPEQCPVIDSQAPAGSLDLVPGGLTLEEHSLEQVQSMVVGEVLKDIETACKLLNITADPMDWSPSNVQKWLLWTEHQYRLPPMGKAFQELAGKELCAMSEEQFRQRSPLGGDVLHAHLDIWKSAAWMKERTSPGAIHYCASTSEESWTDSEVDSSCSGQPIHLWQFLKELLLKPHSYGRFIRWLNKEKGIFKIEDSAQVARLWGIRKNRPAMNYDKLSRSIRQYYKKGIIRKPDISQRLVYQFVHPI
How it was run: as §1

ETV3 = biological target: T13, ETV3 (Homo sapiens, UniProt P41162-2 1-143)
T13 sequence: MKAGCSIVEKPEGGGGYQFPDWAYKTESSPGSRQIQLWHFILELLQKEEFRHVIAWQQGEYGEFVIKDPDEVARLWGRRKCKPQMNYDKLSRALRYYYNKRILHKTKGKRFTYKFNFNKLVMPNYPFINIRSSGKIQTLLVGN
How it was run: as §1

ETV6 = ETV6 (Homo sapiens, UniProt P41212 1-452)
Sequence of ETV6 (P41212 whole entry): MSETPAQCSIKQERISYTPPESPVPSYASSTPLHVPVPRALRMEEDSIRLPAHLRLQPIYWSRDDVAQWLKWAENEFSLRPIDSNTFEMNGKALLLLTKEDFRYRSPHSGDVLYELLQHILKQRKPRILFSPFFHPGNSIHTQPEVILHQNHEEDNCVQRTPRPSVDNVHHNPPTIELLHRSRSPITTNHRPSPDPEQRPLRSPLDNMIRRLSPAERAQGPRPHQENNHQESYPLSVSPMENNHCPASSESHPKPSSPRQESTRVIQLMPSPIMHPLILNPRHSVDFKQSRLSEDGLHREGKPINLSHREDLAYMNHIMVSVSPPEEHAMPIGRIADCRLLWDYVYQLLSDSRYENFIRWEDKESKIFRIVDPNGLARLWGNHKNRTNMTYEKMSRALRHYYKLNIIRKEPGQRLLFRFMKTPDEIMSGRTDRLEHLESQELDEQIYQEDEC
How it was run: as §1

## AGCGCC
ELK1
  binding signal: 1.06 fold enrichment (6-mer frequency, TF over GST control)
GABPA
  binding signal: 1.07 fold enrichment (6-mer frequency, TF over GST control)
ERG
  binding signal: 1.05 fold enrichment (6-mer frequency, TF over GST control)
ELF1
  binding signal: 1.13 fold enrichment (6-mer frequency, TF over GST control)
EHF
  binding signal: 1.13 fold enrichment (6-mer frequency, TF over GST control)
SPIB
  binding signal: 1.1 fold enrichment (6-mer frequency, TF over GST control)
FEV
  binding signal: 1.19 fold enrichment (6-mer frequency, TF over GST control)
ETV5
  binding signal: 1.04 fold enrichment (6-mer frequency, TF over GST control)
ELF4
  binding signal: 1.09 fold enrichment (6-mer frequency, TF over GST control)
ELK4
  binding signal: 1.11 fold enrichment (6-mer frequency, TF over GST control)
ETV2
  binding signal: 1.09 fold enrichment (6-mer frequency, TF over GST control)
ELF3
  binding signal: 1.09 fold enrichment (6-mer frequency, TF over GST control)
ERF
  binding signal: 1.05 fold enrichment (6-mer frequency, TF over GST control)
ETV3L
  binding signal: 1.07 fold enrichment (6-mer frequency, TF over GST control)
ETS2
  binding signal: 1.06 fold enrichment (6-mer frequency, TF over GST control)
SPDEF
  binding signal: 1.02 fold enrichment (6-mer frequency, TF over GST control)
ETV3
  binding signal: 1.14 fold enrichment (6-mer frequency, TF over GST control)
ETV6
  binding signal: 1.16 fold enrichment (6-mer frequency, TF over GST control)
